# Compound activity: PubChem, National Center for Advancing Translational Sciences (NCATS)
# Most compounds without a hit are left out; they make up all but 2.4% or so of the library.
# D2 ag-1: D2 dopamine receptor (human) agonism. P14416. HEK293 T-REx D2 cells, calcium flux agonist mode. activation, % at 2 µM. hit rate 0.53% among 340,000. AID 485358;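 active = activation over 3 SD above normal in the single-dose calcium agonist read, cut at about 30% in these data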; note: 0% is about no effect
# Target sequence (P14416 whole entry, looked up): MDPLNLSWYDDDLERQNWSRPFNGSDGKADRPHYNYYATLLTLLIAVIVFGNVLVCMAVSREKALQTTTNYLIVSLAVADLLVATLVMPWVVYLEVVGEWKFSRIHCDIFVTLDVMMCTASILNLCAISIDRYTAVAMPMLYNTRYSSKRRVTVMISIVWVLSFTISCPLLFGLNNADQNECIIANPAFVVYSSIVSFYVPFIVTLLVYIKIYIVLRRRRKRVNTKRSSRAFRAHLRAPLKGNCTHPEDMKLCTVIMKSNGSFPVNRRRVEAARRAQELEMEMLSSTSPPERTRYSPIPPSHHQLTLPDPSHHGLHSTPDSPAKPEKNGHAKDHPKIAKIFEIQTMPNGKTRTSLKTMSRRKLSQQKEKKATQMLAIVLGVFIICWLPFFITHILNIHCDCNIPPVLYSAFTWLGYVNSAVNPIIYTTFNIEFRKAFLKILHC
#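 Agonism is scored from calcium flux in a force-coupled, inducible HEK293 cell line expressing D2, read kinetically for 180 s after compound addition against dopamine controls.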
# D2 PAM-1: positive allosteric modulators of human D2 dopamine receptor | P14416 | HEK293 T-REx D2, calcium flux, EC20 dopamine potentiation | potentiation, % at 10 µM | hit rate 0.34% among 340,000 | AID 485347;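 active = potentiation over 3 SD above the plate norm, cut at about 30% in these data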; note: 0% is about no effect
#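 Primary screen. Calcium kinetics in induced HEK293 T-REx D2 cells: compound pre-addition 180 s, EC20 dopamine, 180 s more.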
# D2 PAM-2: positive allosteric modulators of human D2 dopamine receptor | P14416 | hit rate 0.23% among 360,000 | potentiation, % (concentration not given with the values) | DiscoveRx D2 beta-arrestin cells, luminescence, 90 min; 100% = 57 uM dopamine signal; in the data active = potentiation above about 50%; inconclusive = mostly about 30% to 49%
#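 D2 cells co-treated with compound plus 50 nM dopamine (EC20) for 90 min at 37 deg C to detect potentiation. Beta-arrestin recruitment was read as enzyme-fragment luminescence after 1 h at ambient temperature. Full response was set by 57 uM dopamine.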
# D2 ag-2: agonists of human D2 dopamine receptor (beta-arrestin). hit rate 0.084% among 360,000. P14416. DiscoveRx PathHunter D2 beta-arrestin, luminescence, 90 min; 100% = 57 uM dopamine signal. activation, % (concentration not given with the values); in the data active = activation above about 40%; inconclusive = between about 15% and that limit
#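 Agonist mode: compounds alone added to overnight-plated D2 PathHunter cells for 90 min at 37 C, with 57 uM final dopamine (EC100) defining full response. Beta-arrestin recruitment detected by chemiluminescent reagent, read after 1 h at ambient temperature.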
# D2 antag: D2 dopamine receptor (human) antagonism; hit rate 2% among 340,000; AID 485344; inhibition, % at 10 µM; P14416; HEK293 TREx D2 cells, calcium flux, dopamine EC80; in the data active = inhibition above about 30%; inactive = below that, where a call was filed; note: 0% is about no effect
#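 Compounds are added to dye-loaded, induced HEK293 T-REx cells coupled to calcium release via D2; after a 3 min kinetic read an EC80 dopamine stimulus is given and fluorescence is recorded for 3 more min.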
# * = called active by the depositor; ? = inconclusive; / = no result shown.
SMILES,D2 ag-1,D2 PAM-1,D2 PAM-2,D2 ag-2,D2 antag
CCn1nc(C)c(CN2CCC(C(=O)Nc3cccc(-c4cccc(F)c4)c3)CC2)c1C,-2,-18,-5,3,38*
COc1ccc(Cc2nnc(SCC(=O)c3ccccc3)o2)cc1,1,-2,-3,-4,8
COCCCNCCCCOc1ccc(Br)cc1Cl,1,-27,-36,-4,65*
CN(C(=O)Cn1c(=O)n(Cc2ccc(C(=O)NCc3ccc4c(c3)OCO4)cc2)c(=O)c2ccccc21)c1ccccc1,2,-12,/,/,/
COc1ccc(C(CNC(=O)CSc2ccccc2F)N2CCOCC2)cc1 (stereo unspecified),2,12,-5,-1,3
Cc1ccc(-n2nc3c(c2NC(=O)c2ccco2)CS(=O)C3)c(C)c1 (stereo unspecified),0,-1,2,-4,33*
Cc1nn(-c2ccccc2)c2c1N(CCCC(=O)NCc1ccc(OC(C)C)cc1)C(=O)CS2,1,-5,/,/,/
CN(C)S(=O)(=O)c1cccc(C(=O)NCCOC(=O)c2cc(F)c(F)cc2Cl)c1,0,14,-6,2,34*
Cn1nnnc1SCCCNCc1ccccc1OCc1ccc(Cl)cc1,/,-18,/,/,/
N#Cc1ccc(COc2cccc3cccnc23)cc1,0,31*,0,1,-7
CCNC(=S)NC1CC2CCCC(C1)N2CCc1ccccc1 (stereo unspecified),0,-14,-4,-4,-21
COc1cc(C2Nc3cc(C)c(C)cc3NC3=C2C(=O)CC(C)(C)C3)ccc1OC(C)=O (stereo unspecified),0,17,-6,4,3
CCOC(=O)c1cc(NC(=O)CN2CCCC2)cc(C(=O)OCC)c1,-2,36*,-3,3,9
COc1cc2c(cc1OC)CN(Cc1ccc(C)cc1)CC2,0,-27,-17,0,56*
CC1(OC(=O)C2CCCC2)C(=O)C=C2C=C(c3ccsc3)N(C3CCCC3)C=C2C1=O (stereo unspecified),-1,-3,21,9,37*
CC1(NC(=O)C2CCCCC2)CCS(=O)(=O)C1 (stereo unspecified),2,-3,0,-18,42*
S=C(Nc1ccc(Cl)cc1)NC1CCCCC1,5,-4,-5,0,-7
Cc1ccc(S(=O)(=O)N2CCc3cc(C(=O)N(C)Cc4ccccc4)ccc32)cc1,-1,-4,/,/,/
CCOc1cc(/C=N/NC(=O)c2ccc(N(C)S(=O)(=O)c3ccccc3)cc2)ccc1OC,1,-4,-3,-1,31*
COC(=O)c1cc2c(ccn2-c2ccc(F)cc2)n1CC(C)C,0,12,-5,-3,15
CCCC(c1nnnn1Cc1ccc(F)cc1)N1CCN(C2CCCCC2)CC1 (stereo unspecified),-1,3,-21,-1,-12
O=C(c1ccc2c3c(cccc13)CC2)C1CCCN(Cc2ccc(OCCO)cc2)C1 (stereo unspecified),0,-32,-5,0,31*
CC(=O)N1CCC(C(=O)NCCOc2cccc(C)c2)CC1,-1,-2,1,1,35*
Clc1ccc(OCc2nnc(-c3ccccc3Br)o2)cc1,0,-1,0,-1,36*
COC(=O)c1ccc2c(c1)N(CC(=O)Nc1ccc(C)cc1Cl)C(=O)c1ccccc1S2,0,/,/,/,/
Cc1cc2ccccc2c(=O)n1CC(=O)NCC(=O)N1CCN(c2ccccc2)CC1,1,0,-7,-4,64*
Cc1ccc(CN(Cc2ccco2)C(=O)c2ccccc2Cl)o1,-1,3,/,/,/
CCn1c(=O)n(-c2ccc(C)c(F)c2)c(=O)c2sc3ccccc3c21,/,3,/,/,/
Cc1ccccc1SCC(=O)Nc1cc(S(=O)(=O)N2CCOCC2)ccc1N1CCOCC1,/,-10,-1,4,/
